Source: PubChem BioAssay (NCATS)
Inconclusive results are not listed. Entries that show only a call come without a potency. Calls of active or inactive are those of the source. The call rests on the fitted dose curve; in most records, active means well fitted curve in the direction sought with a large enough effect; inconclusive means small, poorly fitted or top-dose-only effect, or another doubt; inactive means no such curve, though single readings can be large; an effect the other way counts as inactive or inconclusive.

What was measured:
[1] = qHTS assay to identify small molecule inhibitors of chordoma cells - UCH-1 (AID 1259355); further: nearly all actives have a fitted effect of over 55% in size
How it was run: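 Cells (800/well) were seeded and left overnight at 37 C, 5% CO2, then treated with drugs at 15 concentrations plus a combination mix of auranofin, camptothecin, doxorubicin, rubitecan and topotecan. Viability after 48hr was read by CellTiter-Glo luminescence.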

[2] = qHTS assay to identify small molecule inhibitors of chordoma cells - UCH-2 (AID 1259356); further: series mostly up to about 46 µM
[3] = P-glycoprotein substrates identified in KB-8-5-11 adenocarcinoma cell line, qHTS therapeutic library screen (AID 1346987); further: nearly all actives have a fitted effect of over 65% in size; further: potency means the concentration at half of the fitted maximal effect
How it was run: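 P-gp-mediated resistance screen: KB-8-5-11 cells treated 72 h with compounds in dose-response. CellTiter-Glo viability.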

[4] = qHTS Screen of the MIPE 4.0 Collection Against Ewings Sarcoma (TC32) (AID 1259256); further: nearly all actives have a fitted effect of over 45% in size; further: potency means the concentration at half of the fitted maximal effect
How it was run: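 Dose series incubated 48 h with cells in RPMI plus 5% FBS, glutamine and penicillin/streptomycin; cell viability then quantified via CellTiter-Glo.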

[5] = Identifying Small Molecule Inhibitors of Pancreatic Cancer Stem Cells (A2780, Spheroid) (AID 1259357); details: Potency: A2780 spheroid viability;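 further: spheroids pre-formed over 14 days in stem cell medium on hydrogel; compound exposure lasted 48 h before the ATP luminescence read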
How it was run: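 Spheroids grown 14 days in stem cell media on nonadherent hydrogel before screening; cells attached 4 h, then compound exposure 48 h at 37C, 5% CO2. CellTiter-Glo luminescence normalized to DMSO (no inhibition) and no-cell wells (full inhibition).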

[6] = Identifying Small Molecule Inhibitors of Pancreatic Cancer Stem Cells (SN12C, Adherent) (AID 1259358);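 further: cell survival measured after 48 h of compound exposure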
How it was run: (§1)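 Endpoint: ATP-based luminescence, 48 h drug exposure. Bortezomib at 9.2 uM final as full-kill control; DMSO vehicle as negative control; activity normalized between vehicle and cell-free wells.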

[7] = Identifying Small Molecule Inhibitors of Pancreatic Cancer Stem Cells (A278, Adherent) (AID 1259361);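 further: viability read after 48 h compound exposure; nearly all actives have a fitted effect of over 35% in size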
How it was run: as §1

SMILES: N=C(N=C(N)N)N1CCOCC1
- Potency [1]: inactive
- Potency [2]: inactive
- Potency [3]: inactive

SMILES: Cc1cccc(C)c1OCC(=O)N[C@@H](Cc1ccccc1)[C@@H](O)C[C@H](Cc1ccccc1)NC(=O)[C@H](C(C)C)N1CCCNC1=O
- Potency [1]: inactive
- Potency [2]: inactive

SMILES: CN(C)CCCC1(c2ccc(F)cc2)OCc2cc(C#N)ccc21 (centres undefined)
- Potency [4]: 16.6 µM (active)
- Potency [3]: inactive

SMILES: NC(=O)Cc1cccc(C(=O)c2ccccc2)c1N
- Potency [4]: 4.69 µM (active)
- Potency [3]: inactive

SMILES: NCCCCNCCCN
- Potency [4]: inactive
- Potency [3]: inactive

SMILES: O=C(NOCC1CC1)c1ccc(F)c(F)c1Nc1ccc(I)cc1Cl
- Potency [4]: 16.6 µM (active)
- Potency [3]: 18.4 µM (active)

SMILES: Clc1ccc2c(N3CCN(CCCN4CCN(c5ccnc6cc(Cl)ccc56)CC4)CC3)ccnc2c1
- Potency [4]: inactive
- Potency [3]: inactive

SMILES: Cc1cccc(-c2[nH]ncc2-c2ccc3ncccc3n2)n1
- Potency [4]: inactive
- Potency [5]: inactive
- Potency [6]: inactive
- IC50 (viability decrease) [7]: inactive
- Potency [3]: inactive

SMILES: Cc1nc(-c2ccc(OCC(C)C)c(C#N)c2)sc1C(=O)O
- Potency [4]: inactive
- Potency [3]: inactive

SMILES: C[C@H](Cc1ccc(O)c(O)c1)[C@@H](C)Cc1ccc(O)c(O)c1
- Potency [4]: 13.2 µM (active)
- Potency [2]: inactive
- Potency [3]: inactive

SMILES: COc1cc2c(cc1OC)C1CC(=O)C(CC(C)C)CN1CC2 (centres undefined)
- Potency [4]: inactive
- Potency [3]: inactive

SMILES: Cc1cc(O)c2c(c1)C(=O)c1cc(O)cc(O)c1C2=O
- Potency [4]: inactive
- Potency [3]: inactive

SMILES: O=c1c(O)c(-c2ccc(O)cc2O)oc2cc(O)cc(O)c12
- Potency [4]: inactive
- Potency [3]: inactive

SMILES: CCC1=C(C)CN(C(=O)NCCc2ccc(S(=O)(=O)NC(=O)NC3CCC(C)CC3)cc2)C1=O (centres undefined)
- Potency [4]: inactive
- Potency [2]: inactive
- Potency [3]: inactive
